Experimental findings from ChEMBL document CHEMBL3988442, “University of Dundee, Small-Polar-MMV Screening Library” (2021) are described below.

Molecules are shown by their SMILES. The campaign covered roughly 48,000 compounds. About 13,000 (27%) showed an effect of 50% or more. Some of the results follow.

This assay has as its system Wolbachia pipientis. The assay can be described thus: Anti-Wolbachia Cell-Based Screen. The format is functional. Also noted: scale not given: in the data most compounds retested in dose-response had high values. The following applies: 5 µM.
Consider `Cc1cc(C)n(CCC2CC(=O)Nc3cc(O)c(C)cc32)n1` (stereo not given), for which the “Percent Effect” value is listed as -2.617%. `COc1ccc(OCc2sc(C3(O)CCCNCC3)nc2C)cc1.Cl` (stereo not given): the “Percent Effect” value is -5.149%. Then `CCCC(=O)NCC(=O)Nc1cc(F)ccc1SCC(F)F`, with 9.844%; and `Cc1ccc(CC(=O)N2CSCC2C(=O)N(C)Cc2ccco2)o1` (stereo not given), with 8.524%. For `O=C(c1cc(C2CC2)[nH]n1)N1CCN(Cc2ccc(Cl)cc2)CC1`, the “Percent Effect” value is 91.65%. For the compound `Cn1nc(CN2CCOCC2)c2c1CN(Cc1ccsc1)C2.O=C(O)C(F)(F)F.O=C(O)C(F)(F)F`, the “Percent Effect” value is recorded as 1.369%.

As to `CC(CCc1ccccc1F)C(=O)NS(=O)(=O)N(C)C(C)C` (stereo not given), the “Percent Effect” value is -0.5241%.

With `CC(=O)c1cc(CN2CCCC2c2nc3ccc(C)cc3[nH]2)cs1` (stereo not given), the “Percent Effect” value was determined as -31.75%. In the case of `O=C(c1cc(=O)n(-c2ccccc2)[nH]1)N1CCCC(c2ccn[nH]2)C1` (stereo not given), the “Percent Effect” value is on record as 77.64%.

For `O=C1CC[C@@H]2[C@@H](CCN2C(=O)C2CCOCC2)N1CC1CC1`, the “Percent Effect” value was -4.769%. For the compound `COc1cccc(C)c1C(=O)N1C[C@@H](CN(C)C)[C@@H](CO)C1`, the “Percent Effect” value is -2.46%. The value for `NC(=O)CCn1cc(CNCCCc2ccccc2O)c2ccccc21` was 15.24%; that for `Cc1noc(C(C)C)c1C(=O)NCc1ccc2c(c1)OCCO2` was 83.78%; that for `O=C(O)C(F)(F)F.O=C(c1ccsc1)N1CCC2(CCN(Cc3ccccn3)C2=O)C1` (stereo not given) was 124%. Consider `O=C(NC1CC1)N1CCn2c(Cn3cccn3)cnc2C1.O=C(O)C(F)(F)F`, for which the “Percent Effect” value was 5.205%. Take `CCN(Cc1ccco1)C(=O)Nc1cc(C(F)(F)F)c[nH]c1=O`: the “Percent Effect” value is given as 8.276%. The value for `CC(=O)NC1CCCc2c1[nH]c1ccc(F)cc21` (stereo not given) was 97.09%. As for `CC(Cn1cccn1)NC(=O)Nc1nncs1` (stereo not given), the “Percent Effect” value amounted to 94.45%.

For the compound `O=C(NCC1Cn2nnc(-c3ccsc3)c2CO1)N1CCCC1` (stereo not given), the “Percent Effect” value stood at -5.299%. On to `CN(CCO)Cc1cc(Cl)ccc1OCC(O)CN1CCCCCC1` (stereo not given), for which the “Percent Effect” value is recorded as 92.98%.

On to `CC(C)CNC(=O)c1ccc(NC(=O)NC2CC2)cc1Cl`, for which the “Percent Effect” value was -3.361%. Then `Cn1ccnc1CN1C(=O)CO[C@H]2CN(Cc3ccc(F)c(F)c3)C[C@H]21`, with 5.068%; and `O=C1N(c2ccsc2)CCC12CCCN(c1ccccn1)C2` (stereo not given), with 116.3%; and `COc1cc(C)nc(N2CCN(C(=O)COCC(F)(F)F)CC2)n1`, with -18.67%. The value for `O=C(c1cscn1)N1CCc2ncnc(-c3ccncc3)c2CC1` was 110.3%; that for `CN(C)CC(=O)N1CCOCC2(C1)CN(c1ccccc1)C(=O)CO2` (stereo not given) was -12.92%. Consider `Cc1noc(CN2Cc3ccccc3CC2c2nnc(C)o2)n1` (stereo not given), for which the “Percent Effect” value is reported as 1.632%.

Take `CN1CCC(Oc2ccc(NC(=O)c3cccc(Cl)c3)cc2)CC1`: the “Percent Effect” value came out at -9.86%. Regarding `Cc1cc(N2CCC(O)CC2)nc(C2CCCN2C)n1` (stereo not given), the “Percent Effect” value amounted to 110.3%. Take `Cc1noc(-c2ccc(N3CCCC(C(=O)O)C3)nc2)n1` (stereo not given): the “Percent Effect” value was found to be -4.979%. On to `O=C(c1c[nH]c(=O)[nH]c1=O)N1CCCC(c2cnccn2)C1` (stereo not given), for which the “Percent Effect” value was determined as 111.3%. Then `Cc1ccc(C(CNCc2c[nH]nc2C)N(C)C)cc1.Cl` (stereo not given), with -30.61%; and `CN(C)c1nccc(N(C)Cc2nc3ccccc3n2C)n1`, with -8.65%; and `CCCc1nnc(NC(C)c2ccc(F)cc2)o1` (stereo not given), with -29.12%. Consider `O=C(C1CC1)N1CCN(C(=O)C2CC(=O)N(c3ccccc3Br)C2)CC1` (stereo not given), for which the “Percent Effect” value is 9.914%. Turning to `CC1=C[C@@H](CC#N)[C@H](C(C)C)C[C@H]1CC(=O)N1CCN(CCO)CC1`, the “Percent Effect” value is on record as 2.953%. Then `COCC1CN(C(=O)[C@H]2CCCO2)Cc2nnn(CC3CC3)c21` (stereo not given in full), with -4.44%. `CSCCC(O)C(=O)N1CCC(OCc2cccnc2)CC1` (stereo not given): the “Percent Effect” value was found to be -3.942%. The value for `O=C(c1[nH]nc(C2CC2)c1Cl)N1CCN(S(=O)(=O)c2ccccc2)CC1` was -6.506%; that for `NC(=O)N1CCCC(C(=O)NCc2noc(Cc3ccccc3)n2)C1` (stereo not given) was 9.14%. Then `CCOc1ccc(NC2CCN(C)C2=O)cn1` (stereo not given), with -24.45%; and `COc1ccc(N2CCC(NC(=O)c3sccc3C)CC2)cc1`, with 79.74%. For `CCc1cc(CN(C)C(=O)c2nnc(CN(C)C)o2)on1`, the “Percent Effect” value was -21.92%. As for `Cc1cccc(C)c1OCCNC(=O)CNC(=O)C1CCCC1`, the “Percent Effect” value is on record as -3.994%. Consider `Cc1ccccc1C(=O)N1C[C@@H](O)[C@H](N2CCOCC2)C1`, for which the “Percent Effect” value turned out to be 137.5%. Consider `Cc1cc(C(=O)NC2CCN(c3ncccc3C#N)CC2)on1`, for which the “Percent Effect” value was 2.44%. As to `COCCN1CC2(CCC1=O)CCN(Cc1nnc(C)o1)CC2`, the “Percent Effect” value is on record as 2.828%. As for `CCc1nc(C2CCCN(C(=O)c3ccc(O)nc3)C2)no1` (stereo not given), the “Percent Effect” value worked out at 94.4%.

Regarding `CC(C)C(=O)N1CCC(c2nc3ccccn3c2NC(C)(C)C)CC1`, the “Percent Effect” value was 120.3%.

On to `COCCN(c1ccncc1)S(=O)(=O)c1cc(C)c(F)cc1F`, for which the “Percent Effect” value is given as -2.029%. As for `COc1cc(C(C#N)NC(=O)CC2=CCCCC2)cc(OC)c1OC` (stereo not given), the “Percent Effect” value was found to be -9.8%. As for `CCc1nc(C2CCCN2Cc2nccn2Cc2ccccc2)no1` (stereo not given), the “Percent Effect” value turned out to be 3.12%. `Cc1ccc(CNC(CN2CCN(C)CC2)c2ccccc2)cc1` (stereo not given): the “Percent Effect” value is recorded as 3.62%.

For `Cc1nc(-c2cccc(C(=O)N(C)C)c2)cs1`, the “Percent Effect” value is given as -24.42%.

On to `CC(C)c1nccn1C(C)C(=O)N1CCN(c2ccccc2Cl)CC1` (stereo not given), for which the “Percent Effect” value is listed as -35.17%. `CCCn1cc(C(=O)NC(CC(=O)O)c2ccco2)c(C)n1` (stereo not given): the “Percent Effect” value is reported as -1.122%. Then `Cl.O=C(C1CC1)N1CCc2ccccc2C12CCNCC2`, with 85.13%; and `COCCn1ccc(NC(=O)Nc2ccccn2)n1`, with 7.746%. `COc1cccc(CC(=O)N2CC[C@@H]3[C@H](CC2)N(C)CCS3(=O)=O)c1.O=C(O)C(F)(F)F`: the “Percent Effect” value turned out to be 107.9%.

`CC(=O)NC1CCCN(C(=O)NCc2ccc(-c3ccn[nH]3)cc2)C1` (stereo not given): the “Percent Effect” value is recorded as 11.01%. Turning to `CN(C)C(=O)CO[C@@H]1CC[C@H]2[C@H]1OCCN2c1ncc(F)cn1.O=C(O)C(F)(F)F`, the “Percent Effect” value is reported as 112.4%. Regarding `O=C1CC(C(=O)N2CCc3sccc3C2)CN1Cc1cccnc1` (stereo not given), the “Percent Effect” value is given as -4.394%. The value for `O=C(c1ccc[nH]1)N1CCCn2cnc(COCC3CC3)c2C1` was -13.58%; that for `CCC(=O)N1CCN(C(=O)Nc2ccc(Cl)cc2)[C@H]2CS(=O)(=O)C[C@H]21` was 20.51%. Consider `Cc1ccc(C(=O)N2CCOC(c3nc(-c4ncccn4)no3)C2)cc1` (stereo not given), for which the “Percent Effect” value came out at 94.58%. The value for `CC(NC(=O)Cc1cccs1)(C(N)=O)c1cccc(Cl)c1` (stereo not given) was 80.31%; that for `O=C(O)c1cc(-c2ccncc2)cc(S(=O)(=O)NCc2ccccn2)c1` was -3.238%.

For `O=CO.c1nc(CN2CCCC(Cc3ccc(NC4CCCC4)nn3)C2)c[nH]1` (stereo not given), the “Percent Effect” value is on record as 168.2%. For `Cc1ccc(-c2nn3c(nc2=O)-c2ccccc2NC3C(=O)O)cc1C` (stereo not given), the “Percent Effect” value is on record as -8.788%.

With `CC(C)CN(Cc1ccccn1)Cc1ccccc1OCC(=O)O`, the “Percent Effect” value stood at 7.517%.
